Among the test systems are HT29 colon; SNB-75 CNS; SNB-19 CNS; U251 CNS; PC-3 prostate; UACC-62 melanoma; LOX IMVI melanoma; SK-MEL-28 melanoma; SK-MEL-2 melanoma; EKVX NSCLC; SN12C renal; UO-31 renal; TK-10 renal; ACHN renal; CAKI-1 renal; CCRF-CEM leukemia; MOLT-4 leukemia; SR leukemia; A498 renal; SK-MEL-5 melanoma.
Common to all, as to assay: NCI-60 one-dose screen, 48 h (100 = growth as untreated, 0 = no growth, -100 = all killed)
Common to all, as to conditions: 10 µM

Molecules are shown by their SMILES. The panel holds about 83,000 compounds, 20% with a hit somewhere; the sample as a whole holds those more often.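 Cell lines were cultured in 96-well plates, exposed to a single compound concentration, and assessed for percent growth 48 hours later.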 A number with no mark means an inactive call. Calls of active or inactive are those of the source. How the source made its calls: active means growth percent below 10; inactive means the rest.

For the molecule `COc1ccc(OC)c2c1C(=O)CC2C` (stereo not given), the growth in the assay with HT29 colon is 108%; with SNB-75 CNS it was 93%; in the assay on SNB-19 CNS it was 99.6%; in the assay with U251 CNS, 100%; in the assay on PC-3 prostate it was 97.5%; with UACC-62 melanoma, 96.4%. Besides, the growth in the assay with LOX IMVI melanoma was 100%; with SK-MEL-28 melanoma it was 101%; in the assay with SK-MEL-2 melanoma, 121%; with EKVX NSCLC, 98.7%; with SN12C renal, 99.3%; in the assay on UO-31 renal, 83.7%. Further, the growth in the assay on TK-10 renal is 118%; in the assay with ACHN renal, 113%; with CAKI-1 renal it was 97.6%; in the assay with CCRF-CEM leukemia, 101%; with MOLT-4 leukemia it was 112%; in the assay with SR leukemia, 113%.

For the molecule `CC/C(=C(/c1ccc(OCCN(C)C)cc1)c1ccc(OC(=O)CCCCC(=O)c2c(C)[nH]c(/C=C3\N=C(c4ccc[nH]4)C=C3OC)c2C)cc1)c1ccccc1`, the growth in the assay on HT29 colon was 14.3%; in the assay on SNB-75 CNS it was 42.3%; in the assay on SNB-19 CNS, 91.8%; with U251 CNS it was 43.5%; in the assay on PC-3 prostate, 42.3%; in the assay on UACC-62 melanoma, 75.1%. The growth with LOX IMVI melanoma was 14%; in the assay with SK-MEL-28 melanoma it was 85.6%; in the assay on SK-MEL-2 melanoma, 69%; with SN12C renal it was 62.3%; with UO-31 renal, 45.4%; with TK-10 renal, 103%. The growth in the assay on ACHN renal is 67.1%; with CAKI-1 renal it was 47.6%; in the assay on A498 renal it was 75.7%; in the assay on CCRF-CEM leukemia, 9.97% (active); with MOLT-4 leukemia, 26.7%; with SR leukemia it was 45.3%.

As to `Cc1cccc2c1O/C(=C\c1ccc([N+](=O)[O-])o1)C2=O`, the growth is -67.4% (active) with HT29 colon; 65% with SNB-75 CNS; 44.2% in the assay with SNB-19 CNS; -19.7% (active) in the assay with U251 CNS; -36.3% (active) in the assay with PC-3 prostate; -58.9% (active) in the assay with UACC-62 melanoma. The growth in the assay with LOX IMVI melanoma is -83.6% (active); in the assay with SK-MEL-28 melanoma it was -56.6% (active); in the assay with SK-MEL-2 melanoma, -62.8% (active); in the assay on SN12C renal, -17.5% (active); in the assay with UO-31 renal, -62.6% (active); with TK-10 renal, -88.2% (active). The growth in the assay on ACHN renal is -81.9% (active); in the assay on CAKI-1 renal, -3% (active); with A498 renal, 49%; with CCRF-CEM leukemia, -26.4% (active); in the assay with MOLT-4 leukemia it was -14.7% (active); in the assay with SR leukemia, 2.46% (active).

Turning to `O=C(Cc1csc2nc(-c3ccc(Cl)cc3)cn12)N/N=C/c1ccccc1O`, the growth in the assay on HT29 colon was 82.1%; with SNB-75 CNS, 68.6%; with SNB-19 CNS it was 60.8%; with U251 CNS it was 42.2%; in the assay on PC-3 prostate, 55.2%; in the assay on SK-MEL-5 melanoma it was 45.8%. Besides, the growth is 46% in the assay on UACC-62 melanoma; 38.6% in the assay on LOX IMVI melanoma; 75.8% with SK-MEL-2 melanoma; 32.2% with EKVX NSCLC; 61% in the assay with SN12C renal; 27.2% with UO-31 renal. The growth with TK-10 renal was 57.1%; in the assay on ACHN renal, 26.4%; in the assay on CAKI-1 renal it was 34.5%; in the assay on CCRF-CEM leukemia, 20.2%; in the assay on MOLT-4 leukemia, 10.5%; in the assay on SR leukemia it was -11.5% (active).

Consider `COc1ccc(-c2nn(-c3cccc(NC(=O)c4cc(C(F)(F)F)cc(C(F)(F)F)c4)c3)cc2-c2ccncc2)cc1Cl`, for which the growth in the assay with HT29 colon is 61%; in the assay with SNB-75 CNS, 60.9%; in the assay on SNB-19 CNS, 90.8%; with PC-3 prostate it was 40.7%; in the assay on SK-MEL-5 melanoma it was 62.9%; with UACC-62 melanoma, 73.6%. The growth was 80.3% with LOX IMVI melanoma; 67.3% in the assay with SK-MEL-28 melanoma; 78.1% in the assay with SN12C renal; 43% in the assay with UO-31 renal; 85.5% in the assay with TK-10 renal; 50.1% in the assay on CAKI-1 renal. In addition, the growth in the assay on A498 renal was 39.7%; in the assay with CCRF-CEM leukemia, 64.4%; in the assay with MOLT-4 leukemia, 69.5%; with SR leukemia it was 36.3%.

Consider `COc1cc([C@@H]2c3cc4c(cc3C(Br)[C@H]3COC(=O)[C@H]23)OCO4)cc(OC)c1OC` (stereo not given in full), for which the growth in the assay with HT29 colon is -10.4% (active); in the assay on SNB-75 CNS it was 9.76% (active); in the assay with SNB-19 CNS it was -32.3% (active); in the assay on U251 CNS, 1.29% (active); in the assay with PC-3 prostate, 0.631% (active); in the assay with UACC-62 melanoma, 14.1%. The growth with LOX IMVI melanoma was 23.8%; with SK-MEL-2 melanoma it was 7.95% (active); in the assay on EKVX NSCLC, 22%; in the assay on SN12C renal, 31%; with UO-31 renal it was 8.5% (active); in the assay with TK-10 renal, 54.2%. For the same molecule, the growth with ACHN renal is 22.5%; with CAKI-1 renal it was 12.3%; with CCRF-CEM leukemia it was -15.5% (active).

On to `O=[N+]([O-])c1cccc(-c2ncc(-c3ccc(Cl)cc3Cl)[nH]2)c1`, for which the growth in the assay on HT29 colon was -65.2% (active); in the assay on SNB-75 CNS, 90.6%; with SNB-19 CNS it was 96.7%; in the assay with PC-3 prostate, -82.6% (active); in the assay with SK-MEL-5 melanoma it was 94.7%; in the assay with UACC-62 melanoma it was 63.4%. The growth in the assay with LOX IMVI melanoma is -100% (active); in the assay with SK-MEL-28 melanoma it was 92.8%; in the assay on EKVX NSCLC, 91.5%; in the assay with SN12C renal, 80.9%; with UO-31 renal, 60.4%; in the assay with TK-10 renal it was 20.1%. In addition, the growth in the assay with CAKI-1 renal is 100%; in the assay on A498 renal, 104%; in the assay on MOLT-4 leukemia, 22.1%; in the assay with SR leukemia, -36.6% (active).

Consider `CC[C@H]1CCC/C=C/[C@@H]2C[C@H](O)C[C@H]2[C@H](O)/C=C/C(=O)O1`, for which the growth in the assay with HT29 colon was -56.8% (active); in the assay on SNB-75 CNS, 27.5%; in the assay with SNB-19 CNS, 29.7%; in the assay on PC-3 prostate, 13.6%; in the assay on SK-MEL-5 melanoma, -99.6% (active); with UACC-62 melanoma, -0.469% (active). Besides, the growth is -93.5% (active) in the assay with LOX IMVI melanoma; -0.327% (active) with SK-MEL-28 melanoma; -48.1% (active) with SK-MEL-2 melanoma; -1.36% (active) with EKVX NSCLC; 3.46% (active) in the assay on SN12C renal; -9.94% (active) in the assay with UO-31 renal. Moreover, the growth in the assay with TK-10 renal was -48% (active); in the assay with ACHN renal it was 0.373% (active); in the assay with CAKI-1 renal it was -0.599% (active); in the assay with A498 renal, -45.3% (active); with CCRF-CEM leukemia, 7.71% (active); in the assay with MOLT-4 leukemia, 0.81% (active). In addition, the growth with SR leukemia is 2.29% (active).

Turning to `COc1ccc(-c2nn(-c3cccc(NC(=O)Nc4cccc(C(F)(F)F)c4)c3)cc2-c2ccncc2)cc1Cl`, the growth with HT29 colon was 2.94% (active); in the assay with SNB-75 CNS, 21.5%; in the assay on SNB-19 CNS, 37.1%; in the assay on U251 CNS, -25.2% (active); in the assay on PC-3 prostate, 3.59% (active); in the assay with UACC-62 melanoma it was -21.5% (active). Further, the growth in the assay on LOX IMVI melanoma was 22.6%; in the assay on SK-MEL-28 melanoma, 15.6%; with SN12C renal it was 19.7%; in the assay with UO-31 renal, -4.03% (active); with TK-10 renal it was 11.8%; in the assay on ACHN renal, 17.5%. Also, the growth in the assay on CAKI-1 renal was 1.63% (active); with A498 renal, 0.293% (active); in the assay with CCRF-CEM leukemia it was 2.2% (active); with MOLT-4 leukemia it was 2.54% (active); in the assay on SR leukemia, 4.34% (active).

These data come from PubChem BioAssay (NCI).
